# Like-named read-outs stand apart in the source and are kept apart here.
# Key:
# KIT-autoinhibited = conditions: concentration: 1 μM, replicates: in singlicate; n = 1
# KIT = conditions: concentration: 1 μM, replicates: in singlicate; n = 1
# LATS1 = conditions: concentration: 1 μM, replicates: in singlicate; n = 1
# LATS2 = conditions: concentration: 1 μM, replicates: in singlicate; n = 1
# LCK = conditions: concentration: 1 μM, replicates: in singlicate; n = 1
# LIMK1 = conditions: concentration: 1 μM, replicates: in singlicate; n = 1
# LIMK2 = conditions: concentration: 1 μM, replicates: in singlicate; n = 1
# LKB1 = tested on: T1, LKB1; conditions: concentration: 1 μM, replicates: in singlicate; n = 1
# T1 construct: gene STK11
# LOK = tested on: T2, LOK; conditions: concentration: 1 μM, replicates: in singlicate; n = 1
# T2 construct: gene STK10
# LRRK2 = conditions: concentration: 1 μM, replicates: in singlicate; n = 1
# LTK = conditions: n = 1
# LYN = conditions: concentration: 1 μM, replicates: in singlicate; n = 1
# LZK = tested on: T3, LZK; conditions: concentration: 1 μM, replicates: in singlicate; n = 1
# T3 construct: gene MAP3K13
# MAK = conditions: concentration: 1 μM, replicates: in singlicate; n = 1
# MAP3K15 = conditions: concentration: 1 μM, replicates: in singlicate; n = 1
# MAP3K1 = conditions: concentration: 1 μM, replicates: in singlicate; n = 1
# MAP3K2 = conditions: concentration: 1 μM, replicates: in singlicate; n = 1
# MAP3K3 = conditions: concentration: 1 μM, replicates: in singlicate; n = 1
# MAP3K4 = conditions: concentration: 1 μM, replicates: in singlicate; n = 1
# MAP4K2 = conditions: concentration: 1 μM, replicates: in singlicate; n = 1
# [1] = concentration: 1 μM, replicates: in singlicate
# 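Further: KINOMEscan kinase panel screen.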
structure (smiles),measurement,setting,value
O=c1cc(N2CCOCC2)nc2n(Cc3cccc(Cl)c3Cl)c(C3CC3)nn12 [GSK2358994],%Inh,KIT-autoinhibited,15%
same,%Inh,KIT,0%
same,%Inh,LATS1,0%
same,%Inh,LATS2,27%
same,%Inh,LCK,23%
same,%Inh,LIMK1,9%
same,%Inh,LIMK2,8%
same,%Inh,LKB1,15%
same,%Inh,LOK,0%
same,%Inh,LRRK2,0%
same,%Inh,LTK; 1 µM,0%
same,%Inh,LYN,0%
same,%Inh,LZK,0%
same,%Inh,MAK,0%
same,%Inh,MAP3K15,0%
same,%Inh,MAP3K1,14%
same,%Inh,MAP3K2,0%
same,%Inh,MAP3K3,0%
same,%Inh,MAP3K4,19%
same,%Inh,MAP4K2,11%
NS(=O)(=O)CCc1cccc(Nc2nccc(-c3c(-c4cccc(NC(=O)c5c(F)cccc5F)c4)nn4ccccc34)n2)c1 [GSK336735],%Inh,KIT-autoinhibited,13%
same,%Inh,KIT,100%
same,%Inh,LATS1,7%
same,%Inh,LATS2,7%
same,%Inh,LCK,99.6%
same,%Inh,LIMK1,67%
same,%Inh,LIMK2,9%
same,%Inh,LKB1,1%
same,%Inh,LOK,99.4%
same,%Inh,LRRK2,0%
same,%Inh,LTK; [1],39%
same,%Inh,LYN,97.8%
same,%Inh,LZK,0%
same,%Inh,MAK,22%
same,%Inh,MAP3K15,5%
same,%Inh,MAP3K1,13%
same,%Inh,MAP3K2,88%
same,%Inh,MAP3K3,79%
same,%Inh,MAP3K4,76%
same,%Inh,MAP4K2,0%
COc1cc2c(cc1OC[C@@H](O)CO)ncc1c3ccc(C#N)cc3[nH]c21,%Inh,KIT-autoinhibited,48%
same,%Inh,KIT,63%
same,%Inh,LATS1,0%
same,%Inh,LATS2,41%
same,%Inh,LCK,0%
same,%Inh,LIMK1,0%
same,%Inh,LIMK2,0%
same,%Inh,LKB1,0%
same,%Inh,LOK,20%
same,%Inh,LRRK2,93.1%
same,%Inh,LTK; [1],0%
same,%Inh,LYN,0%
same,%Inh,LZK,8%
same,%Inh,MAK,0%
same,%Inh,MAP3K15,42%
same,%Inh,MAP3K1,0%
same,%Inh,MAP3K2,0%
same,%Inh,MAP3K3,6%
same,%Inh,MAP3K4,0%
same,%Inh,MAP4K2,17%
Cl.Oc1cccc(Nc2ccnc3cc(-c4ccncc4)ccc23)c1 [GW494601],%Inh,KIT-autoinhibited,32%
same,%Inh,KIT,99.8%
same,%Inh,LATS1,6%
same,%Inh,LATS2,0%
same,%Inh,LCK,98.7%
same,%Inh,LIMK1,0%
same,%Inh,LIMK2,6%
same,%Inh,LKB1,0%
same,%Inh,LOK,31%
same,%Inh,LRRK2,75%
same,%Inh,LTK; [1],69%
same,%Inh,LYN,86%
same,%Inh,LZK,36%
same,%Inh,MAK,61%
same,%Inh,MAP3K15,0%
same,%Inh,MAP3K1,1%
same,%Inh,MAP3K2,76%
same,%Inh,MAP3K3,70%
same,%Inh,MAP3K4,0%
same,%Inh,MAP4K2,88%
Cc1nnc(-c2ccc(C)c(-c3ccc(C(=O)Nc4ccc(NS(C)(=O)=O)cc4)cc3)c2)o1 [GW702865],%Inh,KIT-autoinhibited,0%
same,%Inh,KIT,58%
same,%Inh,LATS1,0%
same,%Inh,LATS2,1%
same,%Inh,LCK,17%
same,%Inh,LIMK1,0%
same,%Inh,LIMK2,0%
same,%Inh,LKB1,26%
same,%Inh,LOK,6%
same,%Inh,LRRK2,0%
same,%Inh,LTK; [1],3%
same,%Inh,LYN,25%
same,%Inh,LZK,21%
same,%Inh,MAK,35%
same,%Inh,MAP3K15,0%
same,%Inh,MAP3K1,0%
same,%Inh,MAP3K2,0%
same,%Inh,MAP3K3,0%
same,%Inh,MAP3K4,19%
same,%Inh,MAP4K2,0%
O=C(NCCCN1CCOCC1)c1cccc(Nc2nccc(Nc3ccc(Oc4ccccc4)cc3)n2)c1 [GW663929],%Inh,KIT-autoinhibited,16%
same,%Inh,KIT,80%
same,%Inh,LATS1,0%
same,%Inh,LATS2,1%
same,%Inh,LCK,99.3%
same,%Inh,LIMK1,21%
same,%Inh,LIMK2,22%
same,%Inh,LKB1,10%
same,%Inh,LOK,23%
same,%Inh,LRRK2,0%
same,%Inh,LTK; [1],0%
same,%Inh,LYN,72%
same,%Inh,LZK,28%
same,%Inh,MAK,36%
same,%Inh,MAP3K15,0%
same,%Inh,MAP3K1,0%
same,%Inh,MAP3K2,0%
same,%Inh,MAP3K3,0%
same,%Inh,MAP3K4,0%
same,%Inh,MAP4K2,13%
COc1cc2ncn(-c3cc(OCc4sccc4Cl)c(C(N)=O)s3)c2cc1OC [GSK448459],%Inh,KIT-autoinhibited,0%
same,%Inh,KIT,31%
same,%Inh,LATS1,47%
same,%Inh,LATS2,0%
same,%Inh,LCK,34%
same,%Inh,LIMK1,4%
same,%Inh,LIMK2,0%
same,%Inh,LKB1,0%
same,%Inh,LOK,99.1%
same,%Inh,LRRK2,0%
same,%Inh,LTK; [1],0%
same,%Inh,LYN,0%
same,%Inh,LZK,0%
same,%Inh,MAK,7%
same,%Inh,MAP3K15,0%
same,%Inh,MAP3K1,88%
same,%Inh,MAP3K2,10%
same,%Inh,MAP3K3,0%
same,%Inh,MAP3K4,0%
same,%Inh,MAP4K2,20%
N#Cc1ccc(-c2cc(-c3c[nH]nc3-c3ccccn3)ccn2)cc1 [GW693028],%Inh,KIT-autoinhibited,5%
same,%Inh,KIT,6%
same,%Inh,LATS1,0%
same,%Inh,LATS2,0%
same,%Inh,LCK,0%
same,%Inh,LIMK1,16%
same,%Inh,LIMK2,3%
same,%Inh,LKB1,0%
same,%Inh,LOK,0%
same,%Inh,LRRK2,44%
same,%Inh,LTK; [1],0%
same,%Inh,LYN,0%
same,%Inh,LZK,0%
same,%Inh,MAK,21%
same,%Inh,MAP3K15,0%
same,%Inh,MAP3K1,6%
same,%Inh,MAP3K2,0%
same,%Inh,MAP3K3,0%
same,%Inh,MAP3K4,24%
same,%Inh,MAP4K2,0%

# — PMC5540273 (PLoS ONE, 2017)
